Molecules are shown by their SMILES. Several values for one entry are separate records, joined by “and”; a condition that tells them apart may be missing. Identical values can stand only once. The panel holds about 83,000 compounds, 20% with a hit somewhere; the sample as a whole holds those more often.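 A percent growth of 40 corresponds to 60% growth inhibition; 0 means no net growth; -100 means all cells died. Active threshold: below 10.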 Activity calls are given as the source filed them. Where a SMILES comes first, the peptide text is derived from it.

The subject of the experiment is MOLT-4 leukemia. Kind of experiment: NCI-60 one-dose screen, 48 h (100 = growth as untreated, 0 = no growth, -100 = all killed). The note with it: 10 µM unless noted. How it is done:
Growth inhibition of the MOLT-4 human tumor cell line is measured as a screen for anti-cancer activity. Cells are grown in 96 well plates and exposed to the test compound for 48 hours. Compounds are tested at a single concentration, which is 10^-5 M for most compounds. The reported endpoint is percent growth (GI% or GIPRCNT), where numbers from 0 - 100% represent growth inhibition, and numbers from -100% - 0 represent cell death. For example, a value of 40 represents 60% growth inhibition. A value of 0 means no net growth occurred over the course of the experiment. A value of -40 indicates 40% of cells at the beginning of the experiment died by the end of the experiment. A value of -100 means all cells are dead at the end of the experiment.
NCI-60 Human Tumor Cell Lines Screen was performed using the standard one-dose NCI protocol, which is described in more detail at https://dtp.cancer.gov/discovery_development/nci-60/default.htm.
Compounds with GIPRCNT values below 10 were considered active. Activity score was based on GIPRCNT using the following formula: […]
Score is 0 for GIPRCNT values of 100 or above, 50 for GIPRCNT values of 0, and 100 for GIPRCNT values of -100.
Regarding `CCCCOc1ccc(Nc2cc(Cl)ccc2C(=O)O)cn1`, the growth is 94.6% (inactive) and 108% (inactive).
Take `CCCCCCCCCCCCCCCCC(C(=O)O)C(O)(CC(=O)O)C(=O)O` (stereo not given): the growth is 90.3% (inactive) and 1.35% (active).
With `CCCCCCCCCCNC(=O)CI` the figure was -28.9% (active).
With `NC(Cc1ccccc1)C(=O)NC(Cc1ccccc1)C(=O)O` (stereo not drawn) (H-Phe-Phe-OH; configuration not given here) the figure was 100% (inactive) and 101% (inactive); with `CC(C)NC(=O)N/C=C(\C#N)C(N)=O`, 106% (inactive).
The result for `c1ccc(-c2nc3ccccc3s2)cc1` reads 103% (inactive); that for `Brc1ccc(SSc2ccc(Br)cc2)cc1`, 4.43% (active); that for `CC1=C/C(O)CC(=O)Cc2nc(co2)C(=O)N2CCC=C2C(=O)OC(C(C)C)C(C)/C=C\C(=O)NC/C=C\1` (stereo not given), 77.4% (inactive).
In the case of `Fc1ccc([I+]c2ccc(F)cc2)cc1`, the growth is 54.8% (inactive).
As to `O=c1[nH]cnc2c1ncn2C1OC(CO)C(O)C1O` (stereo not given), the growth is 93% (inactive) and 76% (inactive) and 105% (inactive).
Turning to `O=C1OC(c2ccccc2)=N/C1=C\c1ccccc1`, the growth was 105% (inactive).
With `N#CC(C#N)N=Nc1cc(Cl)ccc1Cl`, the growth is 92.4% (inactive).
In the case of `COc1ccc(Nc2ccc3ccccc3c2)cc1`, the growth was 71.5% (inactive).
Take `O=C(O)CCCl`: the growth was 109% (inactive).
With `O=C1CSC2=NCCN12` the figure was 106% (inactive) and 67.1% (inactive); with `C/C(=C\c1ccccc1)c1ccccn1`, 73.3% (inactive).
Regarding `Cc1cc(-c2cc(C)c(O)c(C)c2)cc(C)c1O`, the growth is 74.9% (inactive).
With `O=C1C=C(Nc2ccccc2)c2ccccc2C1=O`, the growth is 72.7% (inactive) and 87% (inactive).
On to `Cl`, for which the growth was 88.5% (inactive).
As to `O=C1OC(C(O)C(O)CO)C(O)=C1O` (stereo not given), the growth was 121% (inactive) and 105% (inactive).
As to `NN1CCOC(c2ccccc2)C1` (stereo not given), the growth was 76.1% (inactive).
`CC(=O)NCC(=O)c1ccc([N+](=O)[O-])cc1`: the growth was 98.4% (inactive).
With `Nc1cc(N)c(N)cc1N` the figure was 83.2% (inactive); with `Nc1ccc2c(O)cc(S(=O)(=O)O)cc2c1`, 87.3% (inactive) and 92.5% (inactive); with `CCc1cc(C)cc(O)c1`, 98.1% (inactive).
The result for `NC(=O)NCCCC(N)C(=O)O` (stereo not given) reads 88.7% (inactive); that for `CCCCCCCCCCCCCCCc1ccc(N)c(OC2OC(CO)C(O)C(O)C2O)c1` (stereo not given), 60.8% (inactive); that for `Nc1nc(N)c2[nH]cnc2n1`, 92.6% (inactive).
In the case of `NC(Cc1c[nH]c2ccccc12)C(=O)O` (stereo not given), the growth was 3.12% (active) and 100% (inactive).
Consider `c1ccc(CNCCNCc2ccccc2)cc1`, for which the growth was 105% (inactive).
With `CC(C)C(C)(C)c1ccc(O)cc1`, the growth was 106% (inactive).
`Cc1ccc(=O)[nH]n1`: the growth was 105% (inactive) and 101% (inactive).
For `O=C1c2c(O)ccc(O)c2C(=O)c2c(NCCNCCO)ccc(NCCNCCO)c21`, the growth is 2.98% (active) and -18.1% (active).
With `O=C(Cc1ccccc1)c1ccc(O)c(Cl)c1` the figure was 22.6% (inactive); with `O=CN1CCCCC1`, 121% (inactive); with `CN(C)c1ccc(/C=C\C(=O)c2ccccc2)cc1`, 74.5% (inactive) and 85.3% (inactive) and 72.2% (inactive).
On to `CCOC(=O)c1c(C)cc(=O)oc1C`, for which the growth is 101% (inactive).
Consider `OCCN1CCCCCCC1`, for which the growth is 106% (inactive).
With `CN1CNC(=O)NC1` the figure was 99.9% (inactive) and 85.2% (inactive); with `COc1cc(C(O)C2C(=O)OCC2C2(c3ccc4c(c3)OCO4)SCCCS2)cc(OC)c1OC` (stereo not given), 94% (inactive).

Source of the values: PubChem BioAssay (NCI).
